# An excerpt weighted towards active compounds, which were near 2.3% of everything screened.
# aDG glyco act = increases alpha dystroglycan glycosylation; Pro5-aDG cells, alpha-DG glycosylation AlphaScreen (IIH6); 0% Pro5, 100% B10-LARGE cell signal; activation, % at 10 µM; 360,000 compounds, 0.22% hits;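 active = activation of at least 8% versus controls, or a plate z-score of at least 8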;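 also: Pro5 are CHO cells carrying HIG-tagged alpha-DG that lacks glycosylation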
# beta cell repl = induces beta-cell replication in MIN6 cells; MIN6 cells proliferation, ATPlite luminescence, 48 h; cells starved in 0.2% serum; 100% = growth in 10% serum; proliferation, % at 10 µM; 330,000 compounds, 0.29% hits; AID 2380;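 active = compounds whose signal lies at least 3.5 SD above the mean of all wells on their plate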;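 also: 0% = DMSO-treated cells in low-serum medium and 100% = 10% serum control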
# m-calpain inh = blocks pig calpain II enzyme activity; purified calpain II, fluorogenic peptide substrate, 30 min; inhibition, % at 16 µM; 220,000 compounds, 0.37% hits;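 active = inhibition above about 50%, limit read from the data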
# TAG inh = triacylglycerol accumulation inhibition. H9c2 cells, Nile Red lipid (TAG) fluorescence; cells loaded with 200 µM oleic acid. inhibition, % at 12.5 µM. 230,000 compounds, 0.66% hits;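 active = pattern-corrected inhibition of lipid staining of at least 50% with the nuclear-stain viability signal not falling by more than 50%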;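 also: 0% = DMSO wells and 100% = triacsin C control wells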
# Cardio protect = myocardial damage modulation in H9c2 cells. H9c2 cardiomyocytes, H2O2 injury protection, ATPLite, 2 h. protection from H2O2 cell death, % at 20 µM. 360,000 compounds, 0.63% hits;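 active = compounds giving at least 50% protection of heart cells from peroxide-induced death in the single-dose screen, raw or plate-pattern-corrected value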;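 also: 0% = DMSO wells with peroxide and 100% = DMSO wells without peroxide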
# FAS-TE inh = blocks the thioesterase domain of human fatty acid synthase; recombinant FAS-TE, OMFH fluorogenic substrate, fluorescence endpoint; 360,000 compounds, 0.67% hits; inhibition, % at 15 µM;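 active = compounds whose normalised, plate-corrected inhibition of enzyme fluorescence in the single-dose primary screen is 50% or more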;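 also: 0% = DMSO with enzyme and 100% = substrate without enzyme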
# * = called active by the depositor; i = inactive; . = not tested or not shown.
SMILES,aDG glyco act,beta cell repl,m-calpain inh,TAG inh,Cardio protect,FAS-TE inh
Cc1cccc(OCC(=O)NNC(=O)c2ccccc2OCc2c(C)noc2C)c1,0,-4,.,-3,1,-6
CC1=C(C(=O)OCc2ccccc2)C(c2cccs2)N2C(=O)CCSC2=N1 (centres undefined),-1,-3,61*,5,1,19
CCOC(=O)CSc1nc2sc(C)c(C)c2c(=O)[nH]1,0,4,13,20,52*,-3
Cc1ccc(C(=O)N2CCC3(CC2)NCCc2[nH]cnc23)cc1C,0,0,.,.,0,-8
CCOCc1c(C(=O)NC2=Nc3ccccc3NC(CC)=C2C(=O)OCC)oc2ccccc12,-1,-5,38,27,68*,27
CCOC(=O)[C@@H]1[C@H]2COc3cc(OC)ccc3[C@H]2N2C(=O)N(c3ccc(Br)cc3)C(=O)[C@]12C,0,-4,.,11,-2,42
CNS(=O)(=O)c1cn(CC(=O)NCc2cccc(OC)c2)cc1S(=O)(=O)NC,0,2,.,.,4,-4
c1ccc2c(c1)CN1C(=N2)COc2ccccc2C1c1nc2ccccc2[nH]1 (centres undefined),0,.,.,.,.,-8
O=C(NNC1=C(C(=O)C(F)(F)F)CCC1)c1ccccc1O,0,-7,-36,3,20,16
Cc1ccc(Nc2ncccc2C(=O)NCc2cccs2)c(C)c1,0,-4,19,.,-9,24
COc1ccc(Cl)c2sc(N(Cc3cccnc3)C(C)=O)nc12,0,1,.,.,-3,0
Cc1ccc(S(=O)(=O)Nc2nc(CN3CCOCC3)nc3sc(C(=O)O)c(C)c23)cc1,0,.,.,2,-2,-4
CC(C)(C)C(=O)/C=c1\s/c(=C\c2ccc(-c3ccc([N+](=O)[O-])cc3)o2)c(=O)n1CC(=O)NC(N)=O,-1,-2,-242,i,52*,-86
NC(=O)c1cccc2c1C(=O)N(C1CCCCC1)C2,0,5,-55,7,78*,-9
COc1cc(OC)cc(C(=O)Nc2ccc3c(c2)OCCO3)c1,0,-3,.,.,-14,-1
CSCCNC(=O)C1(C)CCN1C(=O)c1sccc1C (centres undefined),0,.,.,-12,10,-12
O=C(Nc1ccccc1Cl)C(=O)c1cn(CC(=O)N2CCOCC2)c2ccccc12,0,-5,.,.,-8,6
COc1cccc(CNC(=O)C2CSC3(C)CCC(=O)N23)c1 (centres undefined),0,-1,.,0,-3,-10
CN1CCN(c2ccccc2NC(=O)c2ccc([N+](=O)[O-])o2)CC1,2,-7,.,54*,-7,-4
O=c1c2ccccc2nc2c3ccccc3c(NCCO)nn12,0,-6,i,1,58*,-6
Cc1cc(C)c(C)c(S(=O)(=O)N2CCN(C(=O)CCc3nc4ccccc4c(=O)[nH]3)CC2)c1C,0,-3,.,17,70*,7
C[C@H](NC(=O)c1nc[nH]c1C(=O)NCC(=O)OCc1ccccc1)c1ccccc1,0,-3,.,-14,84*,2
COc1ccc(/C=N/NC(=O)c2ccc(COc3cccc4cccnc34)cc2)cc1OC,0,-2,-99,10,54*,15
COc1ccc(OC)c(-c2nc(C(=O)NC3CCN(Cc4ccccc4)CC3)cc3c2[nH]c2ccccc23)c1,0,-6,.,.,-3,29
O=c1c2ccccc2nc(COc2ccccc2)n1/N=C/c1ccc(O)c(O)c1,0,-5,-11,19,56*,9
CN1CCN(c2ccccc2NC(=O)c2ccc(-c3cccc([N+](=O)[O-])c3)o2)CC1,0,.,28,.,77*,29
Cc1ccc(-c2nnc(Nc3ccccc3)c3ccccc23)cc1S(=O)(=O)NCC1CCCO1 (centres undefined),0,-4,-6,.,29,15
Nc1ncc(-c2ccccc2)n1CC1CCCO1 (centres undefined),0,-2,-11,-4,62*,-14
COc1ccc(OC)c(NC(=O)CSc2nc3ccccc3c3nc4ccccc4n23)c1,.,.,70*,.,.,.
CN(C)c1ncc(S(=O)(=O)c2ccc(Cl)cc2)c(-c2ccccc2)n1,3,-4,56*,4,-10,23

# From PubChem BioAssay
